Consider 20 compounds from PubChem BioAssay (EPA / NIEHS).

Active and inactive are the calls of the source. The calls were made as follows: active = hit-call score of the fitted dose curve at least 0.9, where 1 is the maximum; inactive = score below 0.9.

Assay [1] in a line: APR_HepG2_CellCycleArrest_24hr: Apredica 24-hour HepG2 Assay for Cell Cycle Arrest (AID 2282905).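 Also: cell cycle arrest scored as ratio of 2N to 4N nuclear DNA content.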 The settings on record: imaging, actives raise or lower the signal. The method in brief: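 Step one: dose HepG2 with test compounds, 0.39–200 uM, 0.5% DMSO, 24 hr. Step two: fix, permeabilize, stain nuclei with Hoechst 33342. Step three: image six fields per well at 20x, quantify DNA content, fit bidirectionally relative to DMSO.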

A short description of assay [2]: APR_HepG2_NuclearSize_24hr: Apredica 24-hour HepG2 Assay for Nuclear Size (AID 2282907). The settings on record: high-content imaging, actives raise or lower the signal. The method in brief:
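After fixation and permeabilization, 24-hr-treated HepG2 cells were stained with Hoechst 33342 and imaged on an ArrayScan (20x). Doses spanned 0.39–200 uM in duplicate. Nuclear diameter changes in either direction were fitted relative to 0.5% DMSO controls.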

Assay [3] can be described thus: APR_HepG2_CellLoss_24hr: Apredica 24-hour HepG2 Assay for Cell Loss (AID 2282908).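 As to AC50: fit in both directions so a hit may be cell loss or gain.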 The settings on record: high-content imaging. The method in brief: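 Duplicate wells received compound at ten concentrations (0.39–200 uM; final DMSO 0.5% v/v). After fixation with formaldehyde, nuclei stained with Hoechst 33342 were imaged at 20x. Loss or gain of cell count was fitted relative to DMSO controls.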

The nature of assay [4]: APR_HepG2_MicrotubuleCSK_24hr: Apredica 24-hour HepG2 Assay for Microtubule CSK Stabilty (AID 2282909). The settings on record: HepG2 microtubule cytoskeleton imaging, actives raise or lower the signal. The method in brief: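 Microtubule stability is scored from tubulin immunofluorescence in fixed HepG2 cells imaged at 20x. Cells receive ten compound concentrations up to 200 uM for 24 h; taxol and DMSO serve as positive and negative controls.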

The nature of assay [5]: APR_HepG2_MitoticArrest_24hr: Apredica 24-hour HepG2 Assay for Mitotic Arrest (AID 2282910). The settings on record: high-content imaging, actives raise or lower the signal. The procedure, abridged:
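High-content imaging of fixed HepG2 cells labeled with Hoechst 33342 and anti-phospho-histone H3, after 24 h treatment. Ten concentrations 0.39 to 200 uM in duplicate, final DMSO 0.5%; changes fitted both directions relative to DMSO.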

A short description of assay [6]: APR_HepG2_MitoMembPot_24hr: Apredica 24-hour HepG2 Assay for Mitochondrial Membrane Potential (AID 2282911). The settings on record: imaging, actives raise or lower the signal. The procedure, abridged:
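Human hepatoma HepG2 cultures received ten compound concentrations up to 200 uM for 24 hr. Membrane-potential dye signal, captured by automated fluorescence microscopy, was scored for gain or loss against DMSO controls.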

A short description of assay [7]: APR_HepG2_MitoMass_24hr: Apredica 24-hour HepG2 Assay for Mitochondrial Mass (AID 2282912). The settings on record: high-content imaging, actives raise or lower the signal. The procedure, abridged:
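Readout: fluorescence of MitoTracker Red CMXRos (250 nM, added 30 min pre-fixation) in fixed HepG2 cells imaged by HCS. Exposure lasted 24 hr at 0.39–200 uM; increases and decreases were both fitted relative to DMSO.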

A short description of assay [8]: APR_HepG2_p53Act_24hr: Apredica 24-hour HepG2 Assay for p53 Activation (AID 2282913).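 Also: p53 protein immunofluorescence averaged per cell in HepG2 with Hoechst nuclei.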 The settings on record: high-content imaging, actives raise or lower the signal. The method in brief: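 Automated fluorescence imaging quantifies p53 immunostaining in HepG2 cells after a 24 hr exposure (0.39–200 uM, duplicate, 0.5% DMSO). Nuclei are located by Hoechst 33342 staining.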

Assay [9] can be described thus: APR_HepG2_CellCycleArrest_72hr: Apredica 72-hour HepG2 Assay for Cell Cycle Arrest (AID 2282914). The settings on record: high-content imaging, actives raise or lower the signal. The method in brief:
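Cell cycle arrest in HepG2 was scored from nuclear DNA content after 72 hr compound treatment (0.39–200 uM). Activity, either gain or loss, was fitted against the DMSO baseline.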

Assay [10] can be described thus: APR_HepG2_CellLoss_72hr: Apredica 72-hour HepG2 Assay for Cell Loss (AID 2282915). The settings on record: high-content imaging. The method in brief: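 Cell number comes from Hoechst 33342-labelled nuclei, imaged at 20x after 3.7% formaldehyde fixation. Dosing was 0.39–200 uM, ten concentrations in duplicate, 0.5% DMSO final, for 72 h. Bidirectional fit relative to DMSO baseline.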

With `COC(=O)c1ccccc1O`, the compound was called inactive in [1], in assay [2], in assay [3], in assay [4], in assay [5] and in assay [6]. The call in assay [7], in assay [8], in [9] and in assay [10] was inactive.
For `C=CCCCCCCCCC(=O)O`, the compound was called inactive in assay [1], in assay [2], in assay [3], in assay [4], in assay [5] and in [6]. The compound was classed as inactive in assay [7], in assay [8], in assay [9] and in [10].
For `C1N2CN3CN1CN(C2)C3`, the result in assay [1], in [2], in assay [3], in [4], in assay [5] and in assay [6] was inactive. Moreover, the outcome in [7], in [8], in [9] and in assay [10] was inactive.
As a reminder, the AC50 is the concentration at which the activity in the assay is half-maximal. Consider `COc1cccc(-c2ccc(/C=C\CN3CCCCCC3)cc2Cl)c1`, for which the AC50 in assay [1] is 87.1 µM (active); in assay [2], 59.5 µM (active); in assay [3] it was 74.8 µM (active); in assay [5], 28.5 µM (active); in [7], 23.8 µM (active); in [8], 30.8 µM (active). Also, the AC50 in assay [9] is 84.2 µM (active); in [10], 28.6 µM (active). The call in assay [4] and in [6] was inactive.
`COCCOCCOCCOC`: the compound was called inactive in [1], in assay [2], in assay [3], in [4], in assay [5] and in [6]. Also, the compound was classed as inactive in [7], in assay [8], in assay [9] and in assay [10].
As to `CC[C@H]1CC[C@H](NCc2cc3c(cc2OC)[C@H]2C[C@H]2C(=O)N3C)[C@H](c2ccccc2)N1`, the call in [1], in assay [2], in [3], in assay [4], in assay [5] and in assay [6] was inactive. Also, the result in assay [7], in assay [8] and in [9] was inactive. The AC50 in assay [10] was 72.5 µM (active).
`O=c1[nH]c2ccc(S(=O)CCN3CCC(Cc4ccc(F)cc4)CC3)cc2o1` (stereo not given): the compound was called inactive in [1], in assay [2], in assay [3], in assay [4], in assay [5] and in [6]. Moreover, the compound was called inactive in assay [7] and in assay [8]. Besides, the AC50 was 99.9 µM (active) in assay [9] and 76.1 µM (active) in assay [10].
As for `CCn1nc(Cc2ccccc2)cc1C1CCN(C[C@H]2C[C@H](N(C)[C@@H](C(=O)O)C(C)C)C[C@@H]2c2cccc(F)c2)CC1`, the figures for the AC50 in [1] and in assay [10] were 46.3 µM (active) and 90.9 µM (active), respectively. The result in assay [2], in assay [3], in assay [4], in assay [5], in assay [6] and in [7] was inactive. Also, the outcome in assay [8] and in [9] was inactive.
As for `CC[C@H](C)C(=O)O[C@H]1C[C@@H](C)C=C2C=C[C@H](C)[C@H](CC[C@@H]3C[C@@H](O)CC(=O)O3)[C@H]21`, the compound was called inactive in [1], in assay [2], in [4], in assay [8] and in assay [9]. For the same compound, the AC50 in assay [3] was 82 µM (active); in [5] it was 28.9 µM (active); in [6] it was 48.8 µM (active); in assay [7] it was 5.52 µM (active); in assay [10], 31.1 µM (active).
Take `CCCCC(CC)COC(=O)CCCCCCCCC(=O)OCC(CC)CCCC` (stereo not given): the call in [1], in [2], in assay [6] and in assay [7] was inactive. Also, the AC50 in [3] is 117 µM (active); in assay [4], 128 µM (active); in assay [5], 68.5 µM (active); in assay [8] it was 108 µM (active); in assay [9] it was 170 µM (active); in assay [10] it was 100 µM (active).
In the case of `CC[C@H]1OC(=O)[C@H](C)[C@@H](O[C@H]2C[C@@](C)(OC)[C@@H](O)[C@H](C)O2)[C@H](C)[C@@H](O[C@@H]2O[C@H](C)C[C@H](N(C)C)[C@H]2O)[C@](C)(O)C[C@@H](C)C(=O)[C@H](C)[C@@H](O)[C@]1(C)O`, the call in assay [1], in assay [2], in assay [3], in [4], in assay [5] and in assay [6] was inactive. Moreover, the result in assay [7], in assay [8], in [9] and in assay [10] was inactive.
For the compound `CCCC(=O)OCC`, the result in assay [1], in [2], in [3], in assay [4], in assay [5] and in [6] was inactive. Moreover, the call in [7], in [8], in [9] and in assay [10] was inactive.
Take `O=C1CCC(N2C(=O)c3ccccc3C2=O)C(=O)N1` (stereo not given): the compound was called inactive in assay [1], in [2], in assay [3], in [4], in [5] and in assay [6]. Further, the outcome in assay [7], in assay [8], in assay [9] and in [10] was inactive.
Turning to `COC(=O)CC(=O)OC`, the call in assay [1], in assay [2], in assay [3], in assay [4], in assay [5] and in [6] was inactive. Also, the outcome in [7], in assay [8], in assay [9] and in [10] was inactive.
In the case of `O=C(OC[C@H]1O[C@@H](OC(=O)c2cc(O)c(O)c(OC(=O)c3cc(O)c(O)c(O)c3)c2)[C@H](OC(=O)c2cc(O)c(O)c(OC(=O)c3cc(O)c(O)c(O)c3)c2)[C@@H](OC(=O)c2cc(O)c(O)c(OC(=O)c3cc(O)c(O)c(O)c3)c2)[C@@H]1OC(=O)c1cc(O)c(O)c(OC(=O)c2cc(O)c(O)c(O)c2)c1)c1cc(O)c(O)c(OC(=O)c2cc(O)c(O)c(O)c2)c1`, the call in [1], in assay [2], in assay [3], in assay [4], in assay [5] and in assay [9] was inactive. Also, the AC50 was 26.4 µM (active) in [6], 23.9 µM (active) in assay [7], 20.8 µM (active) in [8] and 21.4 µM (active) in assay [10].
Consider `CC(=O)OC[C@H]1O[C@@](COC(C)=O)(O[C@H]2O[C@H](COC(C)=O)[C@@H](OC(C)=O)[C@H](OC(C)=O)[C@H]2OC(C)=O)[C@@H](OC(C)=O)[C@@H]1OC(C)=O`, for which the result in assay [1], in assay [2], in [3], in assay [4], in assay [5] and in assay [6] was inactive. Besides, the call in [7], in [8], in assay [9] and in [10] was inactive.
Regarding `CC(C)=CCC/C(C)=C/CO`, the call in assay [1], in [2], in assay [3], in assay [4], in [5] and in assay [6] was inactive. For the same compound, the call in assay [7], in assay [8] and in [9] was inactive. Moreover, the AC50 in assay [10] was 81.1 µM (active).
For `CN(C)c1ccc(N=NS(=O)(=O)O)cc1`, the AC50 in assay [1] is 86.9 µM (active); in [9], 54.3 µM (active); in assay [10], 71.7 µM (active). The call in [2], in [3], in [4], in [5], in assay [6] and in assay [7] was inactive. Further, in assay [8], the outcome was inactive.
Consider `Cc1ccc(C)c(O)c1`, for which the compound was called inactive in assay [1], in [2], in [3], in [4], in assay [5] and in assay [6]. The compound was classed as inactive in [7], in assay [8], in assay [9] and in [10].
As for `CN(C)c1ccc(Cc2ccc(N(C)C)cc2)cc1`, the outcome in assay [1], in assay [2], in assay [3], in assay [4], in assay [5] and in assay [7] was inactive. In assay [8], the result was inactive. The values for the AC50 in assay [6], in assay [9] and in assay [10] were 55.9 µM (active), 50.8 µM (active) and 45.2 µM (active), respectively.
